Measured values: PubChem BioAssay (NCI)
Where “and” joins values, the source holds several entries; their conditions need not be identical. Equal entries are not always repeated. Compounds without any hit were thinned out: in the full panel of roughly 83,000, 20% have a hit.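 Results are percent growth after 48 hours of single-concentration exposure. 100 means growth as in untreated cells, lower positive values show inhibition; negative values down to -100 show cell death.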 Calls of active or inactive are those of the source. Rule for the calls: active = growth percent below 10; inactive = the rest.

Legend:
Experiment in all cases: NCI-60 one-dose screen, 48 h (100 = growth as untreated, 0 = no growth, -100 = all killed)
[1] = test system: HT29 colon; settings: 10 µM unless noted
[2] = test system: SNB-75 CNS; settings: 10 µM unless noted
[3] = test system: SNB-19 CNS; settings: 10 µM unless noted
[4] = test system: U251 CNS; settings: 10 µM unless noted
[5] = test system: PC-3 prostate; settings: 10 µM unless noted
[6] = test system: SK-MEL-5 melanoma; settings: 10 µM unless noted
[7] = test system: UACC-62 melanoma
[8] = test system: LOX IMVI melanoma; settings: 10 µM unless noted
[9] = test system: SK-MEL-28 melanoma; settings: 10 µM unless noted
[10] = test system: SK-MEL-2 melanoma; settings: 10 µM unless noted

Measured: growth

Clc1ccc2nc(Cl)c3ccccc3c2c1
active: [2] -15.3%
inactive: [1] 44.5% | [3] 53.2% | [4] 20.2% | [5] 84.2% | [6] 84.4% | [7]; 10 µM unless noted 96.2% | [8] 83.2% | [9] 97.6% | [10] 99%

Cc1c(C(N)=O)sc2ncn(CC(=O)Nc3ccc(Cl)cc3)c(=O)c12
inactive: [1] 126% | [2] 101% | [3] 103% | [4] 102% | [5] 97% | [6] 107% | [7]; 10 µM unless noted 99.2% | [8] 96.8% | [9] 145%

CNc1ccc(CSc2ccc(Cl)cc2)cc1
inactive: [1] 109% | [2] 95.4% | [3] 89.5% | [4] 97.4% | [5] 72.9% | [6] 97.9% | [7]; 10 µM unless noted 83% | [8] 103% | [9] 112%

C[n+]1ccc(Nc2ccc(NC(=O)c3ccc(Nc4cc[n+](C)c5ccc(N)cc45)cc3)cc2)cc1
inactive: [1] 96.9% | [2] 97.2% | [3] 100% | [4] 92% | [5] 90.1% | [6] 90.4% | [7]; 10 µM unless noted 89.2% | [8] 103% | [9] 116% | [10] 71.5%

C=C(C)[C@H]1CC/C(C)=C/CC[C@]2(C)O[C@H]2CC/C(C=O)=C\C1O (some centres not stated)
inactive: [1] 98.2% | [2] 106% | [3] 112% | [4] 103% | [5] 122% | [6] 94.8% | [7]; 10 µM unless noted 106% | [8] 98.1% | [9] 115% | [10] 1410%

CCN(CC)CCOc1ccccc1-n1c(C)ccc1-c1ccccc1
inactive: [1] 34.5% | [2] 93% | [3] 102% | [4] 85.3% | [5] 62.8% | [6] 90.8% | [7]; 10 µM unless noted 106% | [8] 88.5% | [9] 119% | [10] 102%

CCSc1nnc2n(Cc3ccccc3)c(=O)c3c(C)c(C(N)=O)sc3n12
inactive: [1] 100% | [2] 69.4% | [3] 108% | [4] 103% | [5] 97.3% | [6] 95.8% | [7]; 10 µM unless noted 97.7% | [8] 95.6% | [9] 109% | [10] 102%

Fc1ccc(-c2nnc(-c3c(-c4ccc(F)cc4)nc4ncccn34)o2)cc1
inactive: [1] 93.2% | [2] 102% | [3] 107% | [4] 107% | [5] 104% | [6] 95.4% | [7]; 10 µM unless noted 100% | [8] 96.4% | [9] 101%

CC1CC(C)/C(=N/NC(N)=O)C(C(O)CC2CCC(=O)NC2=O)C1 (configuration not stated)
inactive: [1] 35.8% | [2] 57.7% | [3] 31.4% | [4] 35.1% | [5] 40.6% | [6] 31.7% | [7]; 10 µM unless noted 46.3% | [8] 27.3% | [9] 37% | [10] 33.8%

COc1ccc2[nH]cc(/C=C3/C(=O)Nc4ccc(Cl)cc43)c2c1
inactive: [1] 17.5% | [3] 70.7% | [4] 38% | [5] 64.6% | [6] 55.2% | [7]; 10 µM unless noted 51.8% | [8] 17.7% | [9] 81.1%
active: [2] -1.24%

c1ccc2c(c1)[nH]c1c2cc[n+]2cc3c(cc12)CCCC3
active: [7]; 100 µM -23.2% and -48.3% | [10] -8.25%
inactive: [1] 18.5% | [2] 77.3% | [3] 35.1% | [4] 16.3% | [5] 22.8% | [6] 18.3% | [7]; 10 µM 29.6% | [8] 19.5% | [9] 32.7%

O=C1/C(=C/c2ccc([N+](=O)[O-])o2)Oc2ccc(Cl)cc21
active: [1] -15.3% | [5] -5.46% | [7]; 10 µM unless noted -89% | [8] -61.8% | [10] -45.6%
inactive: [2] 66.5% | [3] 91.9% | [4] 50.2% | [6] 18.4% | [9] 11.2%

O=C(CSc1nc2c(n1Nc1ccccc1)-c1ccccc1SC2)Nc1nc(-c2ccc(Cl)cc2)cs1
inactive: [1] 68.4% | [2] 44.8% | [3] 80.5% | [4] 34.4% | [5] 72.2% | [6] 88.1% | [7]; 10 µM unless noted 83.3% | [8] 30.4% | [9] 72% | [10] 111%

Nc1cc(Cl)c(S(N)(=O)=O)cc1S(N)(=O)=O
inactive: [1] 122% | [2] 86.7% | [3] 113% | [4] 100% | [5] 106% | [6] 102% | [7]; 10 µM unless noted 101% | [8] 101% | [9] 121%
active: [10] -16.2%

COC(=O)[C@]1(CCSC)N[C@H](c2cn(-c3ccccc3)nc2C)[C@@H]2C(=O)N(c3ccccc3)C(=O)[C@@H]21
inactive: [1] 103% | [2] 86% | [3] 109% | [4] 105% | [5] 101% | [6] 101% | [7]; 10 µM unless noted 102% | [8] 96.1% | [9] 109% | [10] 121%

COc1ccc(-c2nnc(COc3ccc(NC(=O)Nc4cc(C(F)(F)F)cc(C(F)(F)F)c4)cc3F)o2)cc1
inactive: [2] 16.7% | [3] 14.4% | [7]; 10 µM unless noted 16.4% | [9] 16.6%
active: [1] 2.11% | [4] 0.294% | [5] -12.8% | [6] -21.4% | [8] -15% | [10] -32.9%

COc1ccc2[nH]cc(/C=C3/C(=O)Nc4ccc(F)cc43)c2c1
inactive: [1] 79.1% | [2] 43.2% | [3] 88.2% | [4] 80.1% | [5] 76.4% | [6] 93.1% | [7]; 10 µM unless noted 73.5% | [8] 74.9% | [9] 96.2% | [10] 91.7%

S=C1SCN(Cc2ccccc2)CN1Cc1ccco1
inactive: [1] 27.4% | [2] 92.1% | [3] 101% | [4] 97.3% | [5] 90.3% | [6] 87.3% | [7]; 10 µM unless noted 91.6% | [8] 81.6% | [9] 105% | [10] 81.1%

C[C@]12C[C@H](O)[C@H]3[C@@H](CCC4=CC(=O)CC[C@@]43C)[C@@H]1CC[C@@H]2C(=O)CO
inactive: [1] 108% | [2] 78.5% | [3] 95.6% | [4] 93.5% | [5] 97.3% | [6] 91% | [7]; 10 µM unless noted 91.4% | [8] 97.7% | [9] 102% | [10] 93.4%

Cc1c(C(N)=O)sc2nc(SCC(=O)Nc3ccc(Cl)cc3)n(-c3ccccc3)c(=O)c12
inactive: [1] 87.9% | [2] 94.3% | [3] 101% | [4] 98.4% | [5] 73% | [6] 110% | [7]; 10 µM unless noted 96.8% | [8] 98.1% | [9] 181%
active: [10] -16.1%

C[n+]1ccc(C#N)c2ccccc21
inactive: [1] 65.1% | [2] 85.7% | [3] 109% | [4] 104% | [5] 107% | [6] 99.1% | [7]; 10 µM unless noted 115% | [8] 85.5% | [9] 106% | [10] 77.5%

CC(=O)Oc1ccc(C23c4ccccc4C2(OC(C)=O)c2cc(OC(C)=O)ccc23)cc1 (configuration not stated)
active: [4] 9.83%
inactive: [1] 111% | [2] 54% | [3] 65.9% | [5] 30.9% | [6] 88.8% | [7]; 10 µM unless noted 77.8% | [8] 48.2% | [9] 124% | [10] 97.9%

COC(=O)c1ccc2c(c1)nc(-c1ccc(O)c(OC)c1)n2-c1cc(C(C)(C)C)[nH]n1
inactive: [1] 96.3% | [2] 111% | [3] 101% | [4] 93.3% | [5] 65.8% | [6] 83.6% | [7]; 10 µM unless noted 88.3% | [8] 96.8% | [9] 118% | [10] 92.3%

COc1ccc(-n2nnc(C(=O)O)c2-c2cc(OC)c(OC)c(OC)c2)cc1
inactive: [1] 97.2% | [2] 95.5% | [3] 104% | [4] 95.9% | [5] 106% | [6] 104% | [7]; 10 µM unless noted 109% | [8] 94.9% | [9] 104% | [10] 95%

COc1c(O)cc2oc3cc(O)c(CC=C(C)C)c(O)c3c(=O)c2c1C/C=C(\C)CCC=C(C)C
inactive: [1] 26.7% | [2] 84.6% | [3] 80.5% | [4] 24.1% | [5] 19.5% | [6] 86.6% | [7]; 10 µM unless noted 98.9% | [9] 94.4% | [10] 75.3%
active: [8] -85.8%

NC(N)=N/N=C(/c1ccccc1)c1ccc(Cl)cc1
inactive: [1] 25.6% | [2] 56.1% | [3] 63.8% | [4] 70.8% | [5] 72.8% | [6] 56.8% | [7]; 10 µM unless noted 74.4% | [8] 74.4% | [9] 53.9% | [10] 118%

O=C(c1ccccc1)c1ccccc1Cl
inactive: [1] 92.9% | [2] 88.8% | [3] 97.1% | [4] 99% | [5] 96.1% | [6] 105% | [7]; 10 µM unless noted 99.6% | [8] 107% | [9] 103% | [10] 100%

O=C1Cc2cc(CCN3CCN(CCOCCO)CC3)c(Cl)cc2N1Cc1ccc(-c2ccccc2-c2nn[nH]n2)cc1
inactive: [1] 94.2% | [2] 82.6% | [3] 90.5% | [4] 94.1% | [5] 56.1% | [6] 100% | [7]; 10 µM unless noted 74.9% | [8] 89.7% | [9] 101% | [10] 81.1%
